# Where “and” joins values, the source holds several entries; their conditions need not be identical. Identical values can stand only once. A number with no mark means an inactive call.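 How the source made its calls: active = AUC reduced over 20% with Padj below 0.05 in at least 2 of 3 replicates; inactive = otherwise.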
# Tested on: Clostridium difficile
# Assay: growth AUC relative to DMSO control (median of replicates) (fraction); higher = more growth (less inhibition), active = hit call of the paper
# Conditions: 20 µM; 24 h
# How it was run: (§1)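 Area under the growth curve was normalised to the plate median of solvent-only wells, or to row and column medians on the industrial chemical plate. Growth curves came from anaerobic gut bacterial monocultures in mGAM at 37 °C, seeded at OD600 0.05 with 20 µM compound (1% DMSO), and read at OD600 hourly for 24 h with the minimum OD set to 0. The value is the median of three biological replicates grown on separate days.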
row,Structure (SMILES),growth AUC
1,CCOP(=S)(OCC)Oc1cc(Cl)c(Br)cc1Cl,0.977
2,Cc1cnc(C2=NC(C)(C(C)C)C(=O)N2)c(C(=O)O)c1 (stereo not given),1.01
3,CC1(C)CCC(Cc2ccc(Cl)cc2)C1(O)Cn1cncn1 (stereo not given),0.973
4,CCCN(CCC)c1c([N+](=O)[O-])cc(S(C)(=O)=O)cc1[N+](=O)[O-],0.965
5,Cc1occc1C(=O)Nc1ccccc1,1.05
6,CCCOCC(=Nc1ccc(Cl)cc1C(F)(F)F)n1ccnc1,0.922
7,Nc1cc(Cl)cc(Cl)c1,1
8,O=C(O)COc1cc(Cl)c(Cl)cc1Cl,1.01
9,Cc1cc(Cl)ccc1N=CN(C)C,0.998
10,CNC(=O)Oc1cc(C)cc(C(C)C)c1,0.93
11,CCOc1cc(Oc2ccc(C(F)(F)F)cc2Cl)ccc1[N+](=O)[O-],0.993
12,O=[N+]([O-])c1c(Cl)c(Cl)c(Cl)c(Cl)c1Cl,1.01
13,CC(Cc1ccc(C(C)(C)C)cc1)CN1CCCCC1 (stereo not given),0.971
14,CNC(=O)c1cc(C#N)cc(C)c1NC(=O)c1cc(Br)nn1-c1ncccc1Cl,1
15,O=P(Oc1ccccc1)(Oc1ccccc1)Oc1ccccc1,1
16,CC(=NC#N)N(C)Cc1ccc(Cl)nc1,0.986 and 1
17,CO/N=C(/C1=NOCCO1)c1ccccc1Oc1ncnc(Oc2ccccc2Cl)c1F,0.948
18,Cc1ccn2nc(S(=O)(=O)Nc3c(F)cccc3F)nc2n1,1.03
19,N#Cc1c(Cl)c(Cl)c(Cl)c(C#N)c1Cl,0.997
20,C=CCC1=C(C)C(OC(=O)[C@@H]2[C@@H](C=C(C)C)C2(C)C)CC1=O (stereo not given in full),1.04
21,O=C(O)CNCP(=O)(O)O,1.06

# Tested on: Collinsella aerofaciens
# Assay: as above
# Conditions: 20 µM; 24 h
# How it was run: as §1
row,Structure (SMILES),growth AUC
1,Nc1cc(Cl)cc(C(=O)O)c1Cl,1.06
2,CCOP(=S)(OCC)Oc1cnccn1,0.993
3,O=C(O)C(F)(F)C(F)(F)C(F)(F)C(F)(F)C(F)(F)C(F)(F)C(F)(F)C(F)(F)F,0.997
4,CCOP(=S)(OCC)SCSCC,1.01
5,CCOCn1c(-c2ccc(Cl)cc2)c(C#N)c(Br)c1C(F)(F)F,0.926
6,CCS(=O)(=O)c1cccnc1S(=O)(=O)NC(=O)Nc1nc(OC)cc(OC)n1,1
7,CCNc1nc(NC(C)C)nc(SC)n1,0.983
8,CN1COCN(Cc2cnc(Cl)s2)/C1=N/[N+](=O)[O-],1.02
9,COP(=S)(NC(C)C)Oc1ccccc1C(=O)OC(C)C (stereo not given),1.01
10,COC(=O)C(C)(Cl)Cl,1.01
11,CCCCOCN(C(=O)CCl)c1c(CC)cccc1CC,0.928
12,CC1(C)C(C=C(Cl)Cl)C1C(=O)OC(C#N)c1ccc(F)c(Oc2ccccc2)c1 (mixture of isomers),0.947
13,CCOC(=O)CC(SP(=O)(OC)OC)C(=O)OCC (stereo not given),0.973
14,CCNc1nc(Cl)nc(NC(C)C)n1,1.04
15,Cc1cccc(C)c1N,0.985
16,CN(C)C(=O)Nc1ccc(Cl)cc1,1.03
17,CCCCNC(=O)n1c(NC(=O)OC)nc2ccccc21,0.993
18,N#Cc1cc(I)c(O)c(I)c1,1.04
19,CCOP(=S)(OCC)Oc1cc(Cl)c(Br)cc1Cl,0.98
20,Cc1cnc(C2=NC(C)(C(C)C)C(=O)N2)c(C(=O)O)c1 (stereo not given),1.02

row,Structure (SMILES),growth AUC
1,CC1(C)CCC(Cc2ccc(Cl)cc2)C1(O)Cn1cncn1 (stereo not given),0.95
2,CCCN(CCC)c1c([N+](=O)[O-])cc(S(C)(=O)=O)cc1[N+](=O)[O-],0.914
3,Cc1occc1C(=O)Nc1ccccc1,0.959
4,CCCOCC(=Nc1ccc(Cl)cc1C(F)(F)F)n1ccnc1,0.941
5,Nc1cc(Cl)cc(Cl)c1,0.984
6,O=C(O)COc1cc(Cl)c(Cl)cc1Cl,1.07
7,Cc1cc(Cl)ccc1N=CN(C)C,1
8,CNC(=O)Oc1cc(C)cc(C(C)C)c1,0.952
9,CCOc1cc(Oc2ccc(C(F)(F)F)cc2Cl)ccc1[N+](=O)[O-],0.881
10,O=[N+]([O-])c1c(Cl)c(Cl)c(Cl)c(Cl)c1Cl,1.04
11,CC(Cc1ccc(C(C)(C)C)cc1)CN1CCCCC1 (stereo not given),0.959
12,CNC(=O)c1cc(C#N)cc(C)c1NC(=O)c1cc(Br)nn1-c1ncccc1Cl,0.981
13,O=P(Oc1ccccc1)(Oc1ccccc1)Oc1ccccc1,1.02
14,CC(=NC#N)N(C)Cc1ccc(Cl)nc1,1.02
15,CO/N=C(/C1=NOCCO1)c1ccccc1Oc1ncnc(Oc2ccccc2Cl)c1F,1.02
16,Cc1ccn2nc(S(=O)(=O)Nc3c(F)cccc3F)nc2n1,0.945
17,N#Cc1c(Cl)c(Cl)c(Cl)c(C#N)c1Cl,0.864
18,C=CCC1=C(C)C(OC(=O)[C@@H]2[C@@H](C=C(C)C)C2(C)C)CC1=O (stereo not given in full),1.03
19,O=C(O)CNCP(=O)(O)O,0.997
